Data published in PubChem BioAssay.
The source made the active and inactive calls.

Tests used:
[1] = tested on: Human papillomavirus type 1a protein E7 (residues 44-93); experiment: small molecules binding HPV E7 44-93 – biochemical, small-molecule microarray, residues 44-93, 635 nm fluorescence, primary screen (AID 1108); conditions: fluorescence 635 nm, higher = more signal;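 also: E7 fragment applied at 1 µg/mL in TBST for 1 h at 4 C; score combines spot fluorescence with its signal to noise ratio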
[2] = hepatitis C replication reporter changes, two-sided – Huh7 cells, luciferase reporter, HCV replication inhibitor project, primary screen (AID 1109); conditions: Huh7 HCV replicon luciferase reporter, 48 h; higher = more signal;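 also: huh7 hepatoma cells harbouring a luciferase neomycin HCV replicon reporter; luciferase luminescence as measure of HCV replicon replication; test concentration not given here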
[3] = biological target: Left-right determination factor 2 (Homo sapiens) (UniProt O00292); experiment: small molecules binding LEFTY2 protein – biochemical, small-molecule microarray, 635 nm fluorescence scan, primary screen (AID 1110); conditions: higher = more signal
[4] = biological target: Calmodulin-1 (Homo sapiens) (UniProt P0DP23); experiment: small molecules binding calmodulin-1 with EGTA – biochemical, small-molecule microarray, Cy5-labelled CALM1, profiling panel (AID 1111); conditions: Cy5-CALM1 binding fluorescence, higher = more signal;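 also: labelled calmodulin applied in Tris saline Tween buffer holding calcium plus EGTA and DTT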
[5] = biological target: Calmodulin-1 (Homo sapiens) (UniProt P0DP23); experiment: small molecules binding Ca-loaded calmodulin-1 – biochemical, small-molecule microarray, Cy5-labelled CALM1, plus calcium, artefact control for SMM control-protein annotation, profiling panel (AID 1112); conditions: Cy5-CALM1 binding fluorescence, higher = more signal;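 also: score merges spot fluorescence with signal to noise from triplicate slides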
[6] = probe aWnt5a binding to arrayed compounds – biochemical, biotinylated probe, 635/667 nm fluorescence, primary screen (AID 1113); conditions: small-molecule microarray, higher = more signal;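 also: score merges 667 nm fluorescence intensity with signal-to-noise per printed feature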
[7] = probe aShh binding to arrayed compounds – biochemical, biotinylated probe, 635/667 nm fluorescence, primary screen (AID 1114); conditions: small-molecule microarray, higher = more signal;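 also: probe is biotin-labelled aShh protein from a stem cell growth factor screen; measures binding of labelled protein to compounds printed on the slide; score merges feature fluorescence at 667 nm with signal-to-noise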
[8] = probe aNog binding to arrayed compounds – biochemical, biotinylated probe, 635/667 nm fluorescence, primary screen (AID 1115); conditions: small-molecule microarray, higher = more signal;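 also: probe is biotinylated aNog protein used at 0.15 µg/mL for 1 h at 4 C; z-score combines 667 nm fluorescence of each spot with its signal to noise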
[9] = biological target: Torsin-1A-interacting protein 1 (Homo sapiens) (UniProt Q5JTV8); experiment: compound microarray binding of lysate hLAP1 – cell lysate, small-molecule microarray, COS7 lysate, 635/667 nm fluorescence, primary screen (AID 1116); conditions: 635 nm fluorescence, higher = more signal
[10] = biological target: Alpha-bungarotoxin (Bungarus multicinctus) (UniProt P60615); experiment: compounds binding labelled alpha-BTX control protein – biochemical, small-molecule microarray, Alexa647 label, 635/667 nm fluorescence, artefact control for SMM control protein annotation, profiling panel (AID 1117); conditions: alpha-BTX-A647 binding fluorescence, higher = more signal
[11] = biological target: Albumin (Bos taurus) (UniProt P02769); experiment: compounds binding labelled BSA control protein – biochemical, small-molecule microarray, Alexa647 label, 635/667 nm fluorescence, artefact control for SMM control protein annotation, profiling panel (AID 1118); conditions: BSA-A647 binding, fluorescence 635 nm, higher = more signal;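 also: score merges 667 nm emission intensity and signal-to-noise per printed compound spot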
[12] = probe aXIP binding to arrayed compounds – biochemical, NeuroSMM set, 635/667 nm fluorescence, primary screen (AID 1119); conditions: small-molecule microarray, higher = more signal, called active from +8 up or from −8 down;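 also: probe is the protein aXip251-270 applied at 1 µg/mL to compound-printed slides; binding of probe to printed compounds measured as 667 nm fluorescence plus signal to noise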
[13] = probe aNOTCH3 binding on compound microarray – biochemical, small-molecule microarray, 635/667 nm fluorescence, primary screen (AID 1120); conditions: higher = more signal;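 also: probe is a biotin-tagged antibody raised against NOTCH3 rather than NOTCH3 protein; score merges spot fluorescence near 667 nm with spot signal to noise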
[14] = probe aNOTCH2 binding on compound microarray – biochemical, small-molecule microarray, 635/667 nm fluorescence, primary screen (AID 1121); conditions: higher = more signal;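 also: score merges feature fluorescence read at 667 nm with its signal to noise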
[15] = biological target: Carbonic anhydrase 2 (Homo sapiens) (UniProt P00918); experiment: compounds binding carbonic anhydrase 2 – biochemical, small-molecule microarray, Alexa647-labelled CAII, profiling panel (AID 1122); conditions: CAII-A647 binding fluorescence, higher = more signal
[16] = COS7 lysate on small-molecule microarray, probe aHis, 635 nm (AID 1123); conditions: COS7 cell lysate, fluorescence, higher = more signal;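 also: z-score combines 667nm fluorescence intensity with signal-to-noise per printed compound spot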
[17] = probe aLAP1 signal on lysate-treated microarray – cell lysate, small-molecule microarray, COS7 lysate, primary screen (AID 1124); conditions: probe aLAP1, fluorescence, higher = more signal;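 also: lysate comes from COS7 cells expressing LAP1 and is applied at 0.3 µg/mL; score merges spot fluorescence near 667 nm with signal-to-noise over triplicate slides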
[18] = tested on: Sam68 (KHDRBS1); experiment: compounds binding KHDRBS1 protein – biochemical, small-molecule microarray, 635 nm fluorescence, primary screen (AID 1125); conditions: higher = more signal;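 also: score merges 667 nm channel intensity with signal to noise over triplicate slides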
[19] = tested on: Chordin-like protein 2 (CHRDL2); experiment: compounds binding chordin-like 2 – biochemical, small-molecule microarray, 635 nm fluorescence, primary screen (AID 1126); conditions: fluorescence 635 nm, higher = more signal;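 also: printed compound slides probed with Chrdl2 protein at 4 µg/mL for 1 h at 4 C; score merges 667 nm emission intensity with signal to noise over three replicate slides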
[20] = biological target: Concanavalin-A (Canavalia ensiformis) (UniProt P02866); experiment: compounds binding concanavalin A lectin – biochemical, small-molecule microarray, Alexa647 label, 635 nm, artefact control for SMM control protein annotation, primary screen (AID 1127); conditions: ConA-A647 binding fluorescence, higher = more signal;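 also: z combines 667 nm emission intensity with signal-to-noise across three replicate slides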
Chain of Concanavalin-A (Canavalia ensiformis) (P02866 whole entry, looked up): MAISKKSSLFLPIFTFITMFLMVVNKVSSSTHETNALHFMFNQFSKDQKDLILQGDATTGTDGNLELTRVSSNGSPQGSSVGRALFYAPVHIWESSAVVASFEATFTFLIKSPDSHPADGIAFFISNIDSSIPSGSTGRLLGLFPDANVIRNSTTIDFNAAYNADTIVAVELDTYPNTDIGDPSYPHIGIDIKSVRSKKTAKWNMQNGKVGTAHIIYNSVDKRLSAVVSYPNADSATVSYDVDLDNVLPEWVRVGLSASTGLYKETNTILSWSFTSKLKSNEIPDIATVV

Chain of Left-right determination factor 2 (Homo sapiens) (O00292 whole entry, looked up): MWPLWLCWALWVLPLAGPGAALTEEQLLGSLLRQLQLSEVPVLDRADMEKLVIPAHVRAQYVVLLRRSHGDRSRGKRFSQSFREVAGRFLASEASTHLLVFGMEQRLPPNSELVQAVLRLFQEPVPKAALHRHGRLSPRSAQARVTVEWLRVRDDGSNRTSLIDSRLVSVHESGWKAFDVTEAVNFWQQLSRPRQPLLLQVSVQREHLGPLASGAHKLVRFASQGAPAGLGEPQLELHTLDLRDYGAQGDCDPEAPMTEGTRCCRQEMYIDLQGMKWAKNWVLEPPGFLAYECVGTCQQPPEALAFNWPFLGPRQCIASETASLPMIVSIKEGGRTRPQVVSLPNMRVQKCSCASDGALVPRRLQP
Chain of Alpha-bungarotoxin (Bungarus multicinctus) (P60615 whole entry, looked up): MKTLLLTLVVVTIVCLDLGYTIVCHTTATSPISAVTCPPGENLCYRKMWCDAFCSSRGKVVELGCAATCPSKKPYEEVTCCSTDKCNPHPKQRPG
Chain of Torsin-1A-interacting protein 1 (Homo sapiens) (Q5JTV8 whole entry, looked up): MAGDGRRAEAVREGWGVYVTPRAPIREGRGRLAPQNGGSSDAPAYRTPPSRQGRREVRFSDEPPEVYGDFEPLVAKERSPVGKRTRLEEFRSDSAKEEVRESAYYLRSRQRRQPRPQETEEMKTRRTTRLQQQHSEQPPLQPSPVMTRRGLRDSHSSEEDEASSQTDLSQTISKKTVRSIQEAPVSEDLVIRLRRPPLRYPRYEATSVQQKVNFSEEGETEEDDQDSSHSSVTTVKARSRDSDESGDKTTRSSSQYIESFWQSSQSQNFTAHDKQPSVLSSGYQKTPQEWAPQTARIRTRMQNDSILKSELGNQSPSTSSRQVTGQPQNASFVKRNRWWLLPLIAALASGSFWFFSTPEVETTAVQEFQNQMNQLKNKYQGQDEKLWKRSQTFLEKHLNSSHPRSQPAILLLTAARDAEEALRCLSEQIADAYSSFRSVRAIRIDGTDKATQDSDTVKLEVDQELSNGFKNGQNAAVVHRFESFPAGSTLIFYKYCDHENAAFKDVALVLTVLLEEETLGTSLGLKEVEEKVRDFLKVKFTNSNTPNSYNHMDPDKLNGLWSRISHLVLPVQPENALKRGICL
Chain of Albumin (Bos taurus) (P02769 whole entry, looked up): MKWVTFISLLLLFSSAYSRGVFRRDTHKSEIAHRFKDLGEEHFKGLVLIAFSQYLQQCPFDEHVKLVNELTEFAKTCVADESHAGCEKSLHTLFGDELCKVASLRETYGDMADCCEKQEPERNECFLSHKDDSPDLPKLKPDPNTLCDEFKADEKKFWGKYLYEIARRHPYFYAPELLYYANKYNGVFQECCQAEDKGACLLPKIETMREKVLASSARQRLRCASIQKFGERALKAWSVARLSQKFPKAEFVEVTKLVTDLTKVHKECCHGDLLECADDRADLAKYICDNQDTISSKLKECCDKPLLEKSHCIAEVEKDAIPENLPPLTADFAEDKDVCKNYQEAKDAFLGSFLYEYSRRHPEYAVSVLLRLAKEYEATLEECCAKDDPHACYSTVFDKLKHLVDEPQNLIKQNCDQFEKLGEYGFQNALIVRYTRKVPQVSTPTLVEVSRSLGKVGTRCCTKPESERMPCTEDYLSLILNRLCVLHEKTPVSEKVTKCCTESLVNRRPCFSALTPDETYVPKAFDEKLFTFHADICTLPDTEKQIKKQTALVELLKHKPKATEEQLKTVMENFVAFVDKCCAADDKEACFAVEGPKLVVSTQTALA

| Structure (SMILES) | composite z-score [1] | z-score [2] | composite z-score [3] | composite z-score [4] | composite z-score [5] | composite z-score [6] | composite z-score [7] | composite z-score [8] | composite z-score [9] | composite z-score [10] | composite z-score [11] | composite Z-score [12] | composite z-score [13] | composite z-score [14] | composite z-score [15] | composite z-score [16] | composite z-score [17] | composite z-score [18] | composite z-score [19] | composite z-score [20] |
| --- | --- | --- | --- | --- | --- | --- | --- | --- | --- | --- | --- | --- | --- | --- | --- | --- | --- | --- | --- | --- |
| CCOC(=O)C[C@H]1[C@H](OC(=O)Cc2ccc3c(c2)OCO3)[C@@H](NC(=O)c2ccccc2)c2cc(OCCCO)ccc2N1C(=O)c1ccc2ccccc2n1 | 0.594 | 0.173 | 0.11 | 0.481 | -0.455 | -0.152 | 0.172 | -0.0675 | 0.761 | -0.055 | 0.645 | 0.375 (inactive) | -0.226 | -0.147 | 0.08 | 0.526 | -0.145 | 0.679 | 0.127 | 1.1 |
| COc1ccc(C(=O)Nc2ccc(CN3C(=O)[C@@]4(O[C@@H](CC(=O)N5Cc6ccccc6C[C@H]5CO)[C@H]([Si](C)(C)c5ccc(OC)cc5)[C@H]4C)c4ccccc43)cc2)cc1 | 1.1 | -3.84 | 0.804 | 0.0063 | -0.613 | -0.119 | 0.0121 | -0.24 | 1.21 | 1.3 | 0.604 | -0.086 (inactive) | -0.137 | -0.153 | 0.55 | 2.26 | 0.226 | 1.27 | 1.18 | 0.965 |
| N#Cc1ccc(NN2C(C(O)c3ccccc3)C=CC3C(=O)N(c4ccccc4)C(=O)C32)cc1 (stereo not given) | 0.117 | 0.335 | -0.135 | -0.0722 | -0.162 | 0.0797 | -0.102 | 0.642 | -0.113 | 0.153 | 0.801 | 0.151 (inactive) | 0.222 | 0.0288 | 0.809 | 1.97 | 0.191 | 0.0437 | -0.605 | -0.0029 |
| C=CCC(OC(C)=O)[C@@H]1[C@@H](N(Cc2cccc3ccccc23)C(=O)Cc2ccc(F)cc2)c2cc(OCCCO)ccc2N1C(=O)Cc1ccc(OC)cc1 (stereo not given in full) | 0.0243 | -0.81 | 0.584 | 0.965 | -0.652 | -0.197 | -0.0557 | -0.122 | -0.0854 | -0.0482 | 0.006 | -0.328 (inactive) | -0.0454 | -0.119 | 0.191 | -0.0343 | -0.238 | 0.191 | 0.0157 | 1.03 |
| COCCOC(=O)N1C(=O)[C@@]2(c3cc(C#Cc4ccc(OC)cc4)ccc31)[C@H](C(N)=O)[C@H]1C(=O)O[C@H](c3ccccc3)[C@H](c3ccccc3)N1[C@@H]2c1ccc(OCCO)cc1 | 1.42 | -2.25 | 0.746 | 0.894 | -0.454 | -0.0512 | -0.12 | 0.492 | 1.09 | 1.5 | -0.884 | 0.393 (inactive) | 0.43 | -0.0984 | 0.332 | 1.79 | 0.52 | 1.3 | 0.714 | 0.921 |
| CC(C)N1CC=CC23O[C@@H]4C=CCOC(=O)[C@@H]4[C@H]2C(=O)N(CCCCCCO)[C@@H]3C1=O (stereo not given in full) | -0.433 | -0.761 | -0.651 | -0.815 | -0.289 | -0.18 | -0.116 | -0.223 | 2.03 | -0.92 | 0.771 | 0.714 (inactive) | -0.0697 | -0.0451 | 0.923 | -0.0499 | 1.15 | -0.351 | -1.17 | -0.82 |
| COc1ccc([Si](C)(C)[C@@H]2[C@@H](CC(=O)N3Cc4ccccc4C[C@H]3CO)O[C@]3(C(=O)N(Cc4cccc(N5CCCCC5=O)c4)c4ccccc43)[C@H]2C)cc1 | 1.09 | -3.47 | 0.709 | 0.836 | -0.219 | -0.0585 | 0.0557 | 0.228 | 1.11 | 1.9 | -0.565 | 0.436 (inactive) | 0.0425 | -0.133 | -0.0599 | 0.977 | 0.426 | 1.29 | 1.28 | 1.13 |
| [N-]=[N+]=NCc1ccccc1C[C@]1(C(=O)NCCN2CCOCC2)N=C(c2ccc(OCCCO)cc2)O[C@H]1c1ccccc1 | 1.45 | -2.64 | -0.481 | 0.835 | -0.401 | 0.0215 | 0.131 | -0.465 | 1.46 | 1.16 | 0.528 | 0.356 (inactive) | 0.408 | -0.126 | 0.668 | 1.78 | 0.488 | 1.3 | -1.03 | 0.885 |
| C=CCC(OC(C)=O)[C@@H]1[C@@H](N(Cc2ccc(-c3cccc(C(F)(F)F)c3)o2)C(=O)c2cccc3ccccc23)c2cc(OCCCO)ccc2N1C(=O)c1ccc(-c2ccccc2)cc1 (stereo not given in full) | -0.535 | 0.182 | 0.0289 | -0.638 | 0.219 | -0.22 | -0.138 | -0.182 | -0.465 | 0.143 | -0.0913 | -0.0505 (inactive) | 0.0058 | -0.053 | -0.406 | -0.647 | -0.272 | -0.407 | 0.634 | -0.402 |
| C[C@H]1NC(=O)C([C@@H](C)OCc2ccccc2)NC(=O)[C@@]23C(=O)N[C@@H](Cc4ccccc4)C2[C@H](C)[C@@]2(C)O[C@H]2C3/C=C/CC/C=C/CNC1=O (stereo not given in full) | -0.165 | -0.631 | 0.416 | -0.377 | -0.377 | 0.0919 | 0.0815 | -0.37 | 0.26 | 0.421 | 0.506 | -0.169 (inactive) | -0.0647 | -0.0131 | 0.665 | -0.308 | 0.03 | -0.389 | 0.634 | -1.38 |
| CC1(C)[C@@H]2CC(C(O)C3C=CC4C(=O)N(c5ccccc5)C(=O)C4N3Nc3ccccc3F)=C[C@@H]1C2 (stereo not given in full) | 1.4 | -3.15 | 0.501 | 1.18 | -0.229 | 0.164 | 0.0639 | -0.256 | 1.34 | 1.12 | 0.844 | 0.0252 (inactive) | 0.272 | -0.229 | 0.571 | 2.66 | 0.405 | 1.29 | 0.0364 | 1.09 |
